Compound activity from PubChem.
An excerpt weighted towards active compounds, which were near 5.4% of everything screened.
CSC inhib: cancer stem cell viability inhibitors, primary screen, luminescence; cancer stem cell-like cells viability; inhibition, % at 7.5 µM; 1.1% of 300,000 active; in the data active = inhibition above about 75%; inconclusive = no clear call, values can overlap the other calls; tested in HMLE shEcad cells
MPTP block: mitochondrial permeability transition pore inhibitors, primary screen, biochemical, isolated mouse mitochondria, absorbance; Ca2+ swelling absorbance, 30 min; inhibition, % at 10 µM; 1.4% of 360,000 active; AID 602449, 2012;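 active = inhibition of 50% or more, scaled per plate between neutral and stimulator controls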;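 note: 0% = DMSO wells given calcium and 100% = 1 mM EGTA wells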
Beta apoptosis: inhibitors of cytokine-induced beta cell apoptosis, primary screen, luminescence; INS-1E cytokine-induced death, ATP luminescence, 48 h; percent of positive-control rescue, neutral wells zero; protection from apoptosis, % (no concentration beside the values); 0.8% of 300,000 active;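 active = Every replicate reaches about 75%, or at least half do and their mean reaches it too, limit read from the data; inconclusive = At least half of replicates reach the limit but their mean does not; inactive = Under half of replicates reach the limit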;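 note: 0% = cytokine-treated negative control wells and 100% = positive control rescue; higher means more ATP so stronger rescue from cytokine killing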
Calb FLC: C. albicans growth inhibition with fluconazole, primary screen, CaCi-2 strain, Alamar Blue fluorescence; 0.57% of 300,000 active; growth inhibition, % (no concentration beside the values); C. albicans CaCi-2 (fluconazole-resistant clinical isolate) + fluconazole, 48 h; AID 1979, 2009;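 active = growth inhibition above about 58% in most replicates, limit read from the data, passing the limit was not always enough; inconclusive = exactly half the replicates above a set limit; inactive = most replicates below a set limit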;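 note: all wells also contain fluconazole at 8 µg/ml as a sub-toxic cotreatment; 0% = median of DMSO wells and 100% = median of geldanamycin control wells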
Mdm2 MdmX PPI: inhibitors of human Mdm2-MdmX association, primary screen, cell-based, luminescence, split luciferase, SaOS-2, uHTS; Protein Mdm4 (Homo sapiens) + E3 ubiquitin-protein ligase Mdm2 (Homo sapiens), …; SaOS-2 split-luciferase Mdm2/MdmX complementation; inhibition, % at 8 µM; 3% of 330,000 active; AID 485346, 2010;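 active = inhibition of at least 50% at 8 µM in the primary screen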
Target sequence (O15151 whole entry, looked up): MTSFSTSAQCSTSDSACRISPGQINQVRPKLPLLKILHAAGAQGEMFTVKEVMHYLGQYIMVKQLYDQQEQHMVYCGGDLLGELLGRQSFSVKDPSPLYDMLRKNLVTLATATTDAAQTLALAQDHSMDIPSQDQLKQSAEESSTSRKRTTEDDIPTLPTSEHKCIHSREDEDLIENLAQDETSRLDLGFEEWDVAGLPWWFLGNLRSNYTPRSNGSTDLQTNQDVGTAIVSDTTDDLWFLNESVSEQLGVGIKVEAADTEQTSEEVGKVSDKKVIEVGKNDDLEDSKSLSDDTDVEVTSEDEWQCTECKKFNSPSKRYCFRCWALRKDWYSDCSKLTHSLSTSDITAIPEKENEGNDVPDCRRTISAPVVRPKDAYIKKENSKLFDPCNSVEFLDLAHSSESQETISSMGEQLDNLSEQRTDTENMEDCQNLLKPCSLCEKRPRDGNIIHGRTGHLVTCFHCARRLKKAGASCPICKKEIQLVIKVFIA
Target sequence (Q00987 whole entry, looked up): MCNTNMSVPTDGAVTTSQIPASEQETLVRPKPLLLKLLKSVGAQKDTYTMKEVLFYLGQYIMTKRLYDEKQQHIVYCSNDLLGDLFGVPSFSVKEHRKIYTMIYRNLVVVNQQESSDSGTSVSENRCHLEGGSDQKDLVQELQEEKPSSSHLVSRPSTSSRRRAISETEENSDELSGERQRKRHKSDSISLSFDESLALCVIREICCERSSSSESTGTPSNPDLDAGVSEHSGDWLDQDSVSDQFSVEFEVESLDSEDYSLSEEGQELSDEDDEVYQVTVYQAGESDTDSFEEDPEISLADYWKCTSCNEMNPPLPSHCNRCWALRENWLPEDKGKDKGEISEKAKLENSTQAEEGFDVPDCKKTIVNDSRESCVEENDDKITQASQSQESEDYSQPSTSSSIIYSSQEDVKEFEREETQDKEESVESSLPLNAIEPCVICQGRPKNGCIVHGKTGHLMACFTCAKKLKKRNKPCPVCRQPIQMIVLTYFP
SKKanGAS inh: S. pyogenes SKKanGAS growth inhibitors in kanamycin, primary screen, streptokinase expression inhibitor project, SKKanGAS strain, BacTiter-Glo luminescence | 6 h | inhibition, % at 7.5 µM | 1.3% of 300,000 active;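 active = mean replicate score, as percent of positive control median, at least 50; inconclusive = mean below 50 but one replicate at or above 50; inactive = mean and every replicate below 50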;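 note: strain carries kanamycin resistance gene driven by streptokinase promoter and grows in 40 µg/ml kanamycin; loss of luminescence reflects streptokinase promoter inhibition or plain growth inhibition; 0% = median of DMSO wells and 100% = positive control at its reference dose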
Active calls of the source: *; ? = inconclusive; · = no result given.

SMILES	CSC inhib	MPTP block	Beta apoptosis	Calb FLC	Mdm2 MdmX PPI	SKKanGAS inh
O=C(CSc1ccc(Cl)cc1)NC1=NN(c2ccccc2)C(=O)C1	-3.3	-0.4	0.4	-4.8	-21.0	77.5*
Oc1cccc(-c2nc3ccc4ccccc4c3c3c2CCC3)c1	-4.6	-2.5	5.3	31.8	-93.4	63.1*
Nc1c(-c2ccccc2)c(CN2CCOCC2)nn1-c1ccc(F)cc1	-1.1	1.1	-6.6	3.1	4.9	-1.5
CN(C(=O)COc1ccccc1C(=O)NCc1ccccc1)C1CCS(=O)(=O)C1 (configuration not stated)	·	-0.1	·	·	8.5	·
Cc1cc(C(=O)C(C)OC(=O)c2ccc(NC(=O)CC#N)cc2)c(C)n1-c1ccc(OC(F)F)cc1 (configuration not stated)	48.7	1.7	87.5*	·	27.2	·
Cc1ccc(C(=O)CC(=O)COc2ccc(Cl)cc2)cc1	5.4	-0.7	-2.3	113.7*	7.4	63.7*
C[C@@H]1CN([C@@H](C)CO)C(=O)CCCn2cc(nn2)CO[C@H]1CN(C)S(=O)(=O)c1ccc(Oc2ccccc2)nc1	·	0.2	·	·	·	·
COCc1cc(CN2CCN(C)CC2)c(O)c2ncccc12	24.7	-1.7	23.8	107.5*	7.5	8.8
O=C(CCc1ccccc1)NC(c1cccs1)c1cc(Cl)c2cccnc2c1O (configuration not stated)	·	10.3	·	?	·	66.8*
CC(=O)c1cccc(NS(=O)(=O)c2ccc(N/C=C\C(=O)c3ccc(F)cc3)cc2)c1	19.8	32.4	97.9*	-34.6	7.1	35.6
C/C(=N\Nc1nc(C)cc(-c2ccccc2)n1)c1cccc(N)c1	9.6	1.4	88.9*	-2.8	-1.6	7.8
COc1ccc(C(Nc2ccc(S(=O)(=O)N3CCOCC3)cc2)C(=O)NCCC(C)C)cc1OC (configuration not stated)	-6.9	0.1	1.9	4.1	-6.8	-2.6
COc1ccc(-c2nn(-c3ccccc3)cc2C(=O)N(C)CC(=O)Nc2cccc(F)c2)cc1	79.6*	1.1	14.7	·	10.3	·
C[C@H](NC(N)=O)C(=O)OCC(=O)NCc1cccs1	11.7	-0.3	-3.9	21.9	-11.1	-2.9
CNC(=S)NCc1ccc2[nH]c3c(c2c1)CCCC3	-5.3	1.4	-1.9	-20.0	-6.8	-22.2
CC(NC(=O)c1ccccc1NC(=O)CN1CCc2ccccc2C1)c1ccccc1 (configuration not stated)	25.6	0.3	-2.8	22.2	-11.0	11.3
CC(C)C[C@H](NC(=O)[C@@H]1Cc2ccccc2CN1C(=O)OC(C)(C)C)C(=O)NCC1CCC(C(=O)O)CC1 (some centres not stated)	-11.6	2.4	-5.6	-2.5	-7.1	-3.1
N#Cc1ccc(Cl)cc1NC(=O)CSc1nc2nc(-c3cccs3)cc(C(F)(F)F)c2c(=O)[nH]1	14.5	·	-0.4	27.5	17.1	55.0*
CSc1ccc(S(=O)(=O)Nc2ccc(S(=O)(=O)Nc3ccc(C)cc3)cc2)cc1	11.2	0.8	1.4	59.1	17.6	16.1
COc1ccc(-c2ccc(C)cc2)cc1[C@H]1[C@@H]2C=CCC[C@@]2(C)C(=O)N1Cc1ccccc1	115.3*	0.7	3.6	13.7	40.5	41.4
Nc1nc(=S)c2[nH]cnc2[nH]1	91.1*	1.2	·	·	45.2	·
COc1cc2cc(Oc3ccc4ccc(=O)oc4c3)c(=O)oc2cc1O	-3.4	-1.7	-1.8	1.2	-12.7	58.8*
Cc1ccc(C(=O)NNC(=S)NC(=O)c2ccco2)cc1	16.9	6.3	21.6	28.2	29.7	72.8*
Cc1cc(C(=O)Nc2ccccc2C(=O)O)ccc1NC(=O)COc1cccc(C)c1C	12.2	1.0	4.4	3.3	-0.2	53.6*
Cc1nnc(NC(=O)CSc2ncnc3scc(-c4ccccc4)c23)s1	40.3	5.6	-0.8	9.1	11.8	-0.3
SMILES	CSC inhib	MPTP block	Beta apoptosis	Calb FLC	Mdm2 MdmX PPI	SKKanGAS inh
CCc1ccc(OCC(=O)NC(=S)Nc2ccc(S(=O)(=O)NC3CCCCC3)cc2)cc1	-0.7	-0.1	-5.5	4.0	23.0	12.8
O=C(c1cccc(Oc2c(Cl)cccc2[N+](=O)[O-])c1)N1CCCCC1	-14.0	-0.1	-0.3	3.6	2.0	3.3
COc1cccc(NC(=S)NC(C)c2ccc(OC)c(OC)c2)c1 (configuration not stated)	-7.3	1.4	-4.7	-10.4	-9.8	-4.5
COc1cc(/C=N/NC(=O)C[n+]2ccccc2)cc(OC)c1OC(C)=O	8.1	-1.2	-4.8	2.4	16.8	0.7
CCCCNC(=S)NCc1ccc2[nH]c3c(c2c1)CCCC3	10.7	1.1	-3.6	0.8	-3.6	-0.9
Cc1ccc(C(=O)CSC2=C(C#N)C(c3ccco3)C3=C(CC(C)(C)CC3=O)N2)cc1 (configuration not stated)	97.2*	1.4	6.7	5.0	22.3	24.6
COCCCn1c(SCc2cccc(C(F)(F)F)c2)nc2cc(OC)c(OC)cc2c1=N	82.6*	11.1	6.9	18.2	37.8	14.3
O=C(Oc1ccc(NC2=C(Cl)C(=O)c3ccccc3C2=O)cc1)c1ccc([N+](=O)[O-])cc1	·	12.6	·	?	·	54.2*
Cn1cnc2c1c(=O)n(Cc1ccc(Cl)cc1Cl)c(=O)n2C	-7.1	0.0	-4.0	-4.0	3.7	10.2
Cc1ccc(C2CC(c3ccc(C)cc3)n3nc(N)nc3N2)cc1 (configuration not stated)	·	0.4	102.9*	-2.8	10.3	9.7
Cc1cccc(C)c1-n1nnnc1SCC(=O)c1c(N)n(C2CC2)c(=O)[nH]c1=O	-1.8	-0.8	-1.5	·	15.2	·
Cc1ccc(C(=O)Nc2nc(-c3cccnc3)cs2)o1	3.2	-0.2	0.8	-13.0	-30.1	-4.4
CCOC(=O)c1cccc(N2C(N)=NC(N)=NC2(C)C)c1	-40.6	-1.1	-8.3	-3.0	19.6	90.8*
COc1ccc(-n2nnnc2C(c2cccs2)N2CCN(C/C=C/c3ccccc3)CC2)cc1 (configuration not stated)	·	3.3	·	·	·	·
COc1ccc(Br)cc1/C=N/NC(=O)C[n+]1ccccc1	5.5	0.4	-4.3	3.3	7.4	-2.3
CSc1cc(-c2ccccc2)n(C)c(=O)c1C#N	-1.7	-0.3	1.1	103.9*	3.8	-13.8
Cc1ccc(C(=O)NNC(=O)c2cccc(C)c2)cc1	-9.4	-2.3	-4.1	-3.1	18.5	-4.5
O=C(N/N=C/c1cccs1)c1[nH]ncc1Br	13.9	-1.2	7.1	-14.8	-8.8	2.5
S=c1[nH]nc(-c2cc(-c3ccccc3)n[nH]2)n1/N=C/c1c(Cl)cccc1Cl	41.2	15.8	-1.3	-0.6	3.6	61.0*
O=C(COc1ccc(-c2ccccc2)cc1)N/N=C/c1cc(O)ccc1Br	89.1*	13.3	0.4	2.8	10.7	98.2*
Cc1ccc[n+](C(C)C(=O)c2ccc(Cl)cc2)c1 (configuration not stated)	-10.3	0.6	-3.7	-0.4	18.6	6.4
CN(C)CCCN(C(=O)c1ccc2c(c1)CCCC2)c1nc2c(F)cccc2s1	18.4	0.4	9.3	3.4	-36.0	5.4
CCc1ccc(OC)c(S(=O)(=O)N2CCN(C(=O)c3ccco3)CC2)c1	-1.3	-0.1	0.7	-2.9	11.7	-2.7
C=CCn1c(SCCCC)nc(O)cc1=O	-1.3	0.6	-2.1	-5.8	6.3	15.0
